PubChem BioAssay (NCATS)
Records with an inconclusive call do not appear. Active and inactive are the calls of the source. Calls come from the whole dose curve; as a rule, active = well fitted curve in the direction sought with a large enough effect; inconclusive = small, poorly fitted or top-dose-only effect, or another doubt; inactive = no such curve, though single readings can be large or run the other way.

These compounds were tested against Metallo-beta-lactamase type 2 (Klebsiella pneumoniae) (UniProt C7C422) (assay: qHTS to identify inhibitors of the New Delhi Metallo-beta-lactamase (NDM): assay validation screen against the NCATS LOPAC Collection (AID 1794843;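 note: nitrocefin turnover by NDM-1 measured as 485 nm absorbance at plateau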)). Conditions: NDM-1 enzyme, nitrocefin hydrolysis, absorbance 485 nm; series mostly up to 38.4 µM.
Metallo-beta-lactamase type 2 (Klebsiella pneumoniae), sequence (C7C422 whole entry, looked up): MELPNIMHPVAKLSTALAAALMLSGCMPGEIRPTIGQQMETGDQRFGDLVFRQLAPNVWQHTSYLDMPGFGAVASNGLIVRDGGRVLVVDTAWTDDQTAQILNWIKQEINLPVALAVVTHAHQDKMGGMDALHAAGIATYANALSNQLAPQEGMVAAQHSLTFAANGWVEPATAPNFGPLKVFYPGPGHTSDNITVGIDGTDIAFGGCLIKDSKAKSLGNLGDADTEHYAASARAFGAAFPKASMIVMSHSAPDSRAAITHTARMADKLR
Summary of the method: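 NDM-1 at 2 nM final in 50 mM HEPES pH 7.0, 1 uM ZnSO4, 0.01% Tween20, preincubated with LOPAC compounds pinned in DMSO; 50 uM nitrocefin (stock) added. Hydrolysis read as absorbance at 485 nm in the plateau phase.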
For `CCC(NC(C)C)C(O)c1ccc(O)c(O)c1` (centres undefined), the outcome was “inactive”.
`CCCC1O[C@@H]2C[C@H]3[C@@H]4CCC5=CC(=O)C=C[C@]5(C)[C@H]4[C@@H](O)C[C@]3(C)[C@]2(C(=O)CO)O1` (some centres undefined) was tested, and the outcome was “inactive”.
With `C[C@]12CC[C@@H]3c4ccc(O)cc4CC[C@H]3[C@@H]1CC[C@@H]2O` the outcome was “inactive”.
For `CC(CCc1ccccc1)NCC(O)c1ccc(O)c(C(N)=O)c1` (centres undefined), the outcome was “inactive”.
For `CNCCC(Oc1ccccc1C)c1ccccc1` (centres undefined), the outcome was “inactive”.
In the case of `O=C(O)c1cc2cc(Cc3cccnc3)ccc2o1`, the outcome is reported as “inactive”.
In the case of `N[C@@H](Cc1cnc[nH]1)C(=O)O`, the outcome is reported as “inactive”.
In the case of `C1CCc2nnnn2CC1`, the outcome is reported as “inactive”.
In the case of `CNCCC=C1c2ccccc2CCc2ccccc21`, the outcome is reported as “inactive”.
With `Oc1ccc(O)cc1` the outcome was “inactive”.
`CC(=O)O[C@H]1C[C@@H]2CC[C@@H]3[C@H](CC[C@@]4(C)[C@H]3C[C@H]([N+]3(C)CCCCC3)[C@@H]4OC(C)=O)[C@@]2(C)C[C@@H]1[N+]1(C)CCCCC1` was tested, and the outcome was “inactive”.
In the case of `CC1(C)CCC(NC(=O)[C@@H](N)CCC(=O)O)CC1`, the outcome is reported as “inactive”.
For `C[C@@H]1C(=O)NC2=Nc3cccc(Cl)c3CN21`, the outcome was “inactive”.
`Nc1cc(Cl)c(NC2=NCCN2)c(Cl)c1` was tested, and the outcome was “inactive”.
`C[N+]1(CCCCC[N+]2(C)CCCC2)CCCC1` was tested, and the outcome was “inactive”.
`CN1C2CCC1CC(OC(=O)c1c[nH]c3ccccc13)C2` (centres undefined) was tested, and the outcome was “inactive”.
`CCCn1c(=O)[nH]c(=O)c2[nH]cnc21` was tested, and the outcome was “inactive”.
With `COc1cc2c(cc1O)CC[C@@H]1[C@@H]2CC[C@]2(C)[C@@H](O)CC[C@@H]12` the outcome was “inactive”.
`O=C1CCC(c2ccc(-n3ccnc3)cc2)=NN1` was tested, and the outcome was “inactive”.
